The nature of experiment [1]: CCTE_Deisenroth_5AR_NBTE_donor: CCTE's 5alpha-reductase NanoBRET Target Engagement Assay […], Deisenroth Lab (AID 2284319). As to conditions: actives raise or lower the signal. In short, it runs like this: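 SRD5A2-NanoLuc, HEK293T, 20 h expression. Chemical 10 nM - 29.9 uM, 8 conc, duplicate; 3 h preincubation + 2 h testosterone tracer. Nano-Glo substrate plus extracellular NanoLuc inhibitor; donor lum 460 nm. DMSO baseline, bidirectional fit.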
In general terms: BRET reads energy transfer from a luciferase to a nearby fluorophore.

Experiment [2] can be described thus: CCTE_Deisenroth_5AR_NBTE_acceptor: CCTE's 5alpha-reductase NanoBRET Target Engagement Assay - Autofluorescence Screen, Deisenroth Lab (AID 2284321). As to conditions: actives raise or lower the signal. In short, it runs like this: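 Acceptor-channel fluorescence flags artifacts, with excitation fixed at 460 nm. Nominal 100 uM chemical samples were read in triplicate runs, and signal changes were fitted in both directions relative to DMSO.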

For experiment [3], the system named is SRD5A2 (gene 6716). The experiment in a line: CCTE_Deisenroth_5AR_NBTE_ratio: CCTE's 5alpha-reductase NanoBRET Target Engagement Assay - Ratio, Deisenroth Lab (AID 2284322). As to conditions: actives raise or lower the signal. In short, it runs like this:
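Reverse-transfect HEK293T with pNLF1-C-SRD5A2, express 20 h. Pre-incubate cells with chemical 3 h (8-point series, 10 nM - 29.9 uM, duplicate). Add testosterone tracer, 2 h more. Add substrate/inhibitor, read donor and acceptor emission.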

Experiment [4] deals with IYD (gene 389434). Description: CCTE_GLTED_hIYD: CCTE's human Iodotyrosine Deiodinase (xIYD) Inhibition Assay, Great Lakes Toxicology and Ecology Division (GLTED) Lab (AID 2284317; active means hit-call score of the fitted dose curve at least 0.9, where 1 is the maximum;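 further: cell-free human IYD enzyme made in baculovirus insect cells; iodide freed from monoiodotyrosine measured by cerium arsenite color change at 420 nm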). The procedure, abridged:
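First, recombinant human IYD (baculovirus-insect cells), MIT and chemical incubated 3 h. Next, iodide isolated on Dowex. Finally, Sandell-Kolthoff rate read at 420 nm, with platewise normalization to MNT and solvent controls.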

The subject of experiment [5] is SERPINA7 (gene 6906). Description: CCTE_GLTED_hTBG: CCTE's human Thyroxine-binding Globulin (TBG) Inhibition Assay, Great Lakes Toxicology and Ecology Division (GLTED) Lab (AID 2284343; active means hit-call score of the fitted dose curve at least 0.9, where 1 is the maximum;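 further: active chemicals lower fluorescence versus DMSO baseline by displacing probe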). In short, it runs like this:
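Measures how far test chemicals displace ANSA bound to purified human TBG. The read-out is fluorescence at 380 nm excitation and 475 nm emission, taken after 2 h of incubation.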

Experiment [6] is described as follows: IUF_NPC5_oligodendrocyte_differentiation_120hr: Leibniz Research Institute for Environmental Medicine (IUF) 120-hour Oligodendrocyte Differentiation Assay (NPC5) (AID 2284304; active means hit-call score of the fitted dose curve at least 0.9, where 1 is the maximum;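 further: primary human fetal neural progenitor spheres plated to migrate and differentiate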). The procedure, abridged:
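Oligodendrocyte differentiation scored as O4-positive cells, found by CNN image analysis, as percent of Hoechst-stained nuclei in the migration area. Scoring followed 5 days of exposure of plated hNPC neurospheres differentiating in DMEM/F12 N2 medium at 37C, with compound refreshed at day 3.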

Experiment [7] can be described thus: IUF_NPC2-5_cytotoxicity_72hr: Cytotoxicity Assessment at 72 hours in the Leibniz Research Institute for Environmental Medicine (IUF) Neural Progenitor Cell Migration and Differentiation Assay for Cytotoxicity (NPC2-5) (AID 2284306; active means hit-call score of the fitted dose curve at least 0.9, where 1 is the maximum;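 further: LDH release into supernatant measured by resorufin fluorescence marking membrane damage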). In short, it runs like this:
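Human fetal (GW 16-19) neural progenitor spheres, 0.3 mm, plated on poly-D-lysine/laminin in N2 differentiation medium and exposed from day 0 to 7 concentrations plus solvent control (DMSO ≤0.1%). LDH-dependent resazurin-to-resorufin fluorescence in supernatant at 72 h.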

Experiment [8] is described as follows: IUF_NPC2-5_cytotoxicity_120hr: Cytotoxicity Assessment at 120 hours in the Leibniz Research Institute for Environmental Medicine (IUF) Neural Progenitor Cell Migration and Differentiation Assay (NPC2-5) (AID 2284307; active means hit-call score of the fitted dose curve at least 0.9, where 1 is the maximum). The procedure, abridged:
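Membrane-integrity loss measured as LDH activity in medium supernatant via resazurin-to-resorufin fluorescence after 120 h exposure. hNPC spheres from GW 16-19 fetal cortex differentiated on poly-D-lysine/laminin, 37C, medium half-refreshed day 3; seven concentrations, DMSO max 0.1%.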

Experiment [9] can be described thus: IUF_NPC2-5_cell_number_120hr: Cell Number Assessment at 120 hours in the Leibniz Research Institute for Environmental Medicine (IUF) Neural Progenitor Cell Migration and Differentiation Assay (NPC2-5) (AID 2284308).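 Further: count of Hoechst-stained nuclei in migration zone around plated human neural progenitor spheres.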 The procedure, abridged:
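Counting of all Hoechst-stained nuclei in the migration area at 120 h, versus DMSO control. Primary hNPC spheres differentiated on poly-D-lysine/laminin in N2 medium at 37C, dosed from day 0 (7 concentrations, DMSO ≤0.1%), half-refed day 3.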

Experiment [10] is described as follows: IUF_NPC2-5_viability_120hr: Viability Assessment at 120 hours in the Leibniz Research Institute for Environmental Medicine (IUF) Neural Progenitor Cell Migration and Differentiation Assay (NPC2-5) (AID 2284312). The procedure, abridged: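 Human fetal (GW 16-19) neural progenitor spheres of 0.3 mm were plated on poly-D-lysine/laminin in N2 differentiation medium and exposed from day 0 for 120 h, with half-medium refresh at day 3. Viability was read as alamar blue resazurin-to-resorufin fluorescence against DMSO.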

Experiment [11] in a line: CCTE_Mundy_HCI_iCellGluta_NOG_NeuriteLength: CCTE's Neurite Outgrowth Assay in iCellGluta cells for Neurite Length, Mundy Lab (AID 2284318; active means hit-call score of the fitted dose curve at least 0.9, where 1 is the maximum). In short, it runs like this:
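Automated high-content imaging of betaIII-tubulin (Alexa Fluor-488) and Hoechst-stained cells gave neurite length, normalized to the DMSO baseline.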

Experiment [12] in a line: IUF_NPC1_cytotoxicity_72hr: Cytotoxicity Assessment at 72 hours in the Leibniz Research Institute for Environmental Medicine (IUF) Neural Progenitor Cell Proliferation Assay (NPC1) (AID 2284332; active means hit-call score of the fitted dose curve at least 0.9, where 1 is the maximum;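 further: rising LDH signal means more cytotoxicity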). In short, it runs like this: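 hNPC spheres (fetal brain, gestational week 16-19) grown under proliferative EGF/FGF conditions, pH 7.2-7.6, were treated continuously for 72 h. Cytotoxicity came from LDH-coupled resazurin fluorescence in each well's supernatant.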

A short description of experiment [13]: CCTE_Mundy_HCI_iCellGluta_NOG_NeuriteCount: CCTE's Neurite Outgrowth Assay in iCellGluta cells for Neurite Count, Mundy Lab (AID 2284342; active means hit-call score of the fitted dose curve at least 0.9, where 1 is the maximum;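 further: chemical exposure about 48 hours starting 2 hours after plating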).
Experiment [14] in a line: TAMU_PeakParms_SingleDonor1434_Asystole: Texas A&M University (TAMU) 1.5-hr Human Induced Pluripotent Stem Cell (iPSC)-derived Cardiomyocytes Calcium (Ca+2) Flux Assay for Cardiotoxicity: Asystole (quiescence of beating) (AID 2284328; active means hit-call score of the fitted dose curve at least 0.9, where 1 is the maximum). In short, it runs like this:
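Human iPSC-derived cardiomyocytes (donor 1434) were exposed to 0.2, 1, 10 and 100 uM compound in 0.5% DMSO for 90 min at 37C. Ca2+-dye fluorescence gave average peak frequency; POD is EC95, a 95% beat-rate drop versus DMSO.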

The nature of experiment [15]: CCTE_Padilla_ZF_Score.Craniofacial: CCTE's 144 Hour Post-fertilization zebrafish Assay Score for Craniofacial Malformation, Padilla Lab (AID 2284405). In short, it runs like this:
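Wild-type zebrafish embryos (with chorions), one per well in 10% Hanks', were dosed at 6–8 hpf in sealed plates and kept at 26C. They were rinsed at 5 dpf. At 6 dpf two blinded assessors scored craniofacial malformations by brightfield stereomicroscopy.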

Experiment [16] in a line: CCTE_Padilla_ZF_Score.Edema: CCTE's 144 Hour Post-fertilization zebrafish Assay Score for Edema Malformation, Padilla Lab (AID 2284406). The procedure, abridged: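 Wild-type zebrafish embryos, one per well in Hanks' solution, dosed at 6-8 hpf, sealed and reared at 26C on a 14:10 h cycle; rinsed on 5 dpf. At 6 dpf, blinded assessors scored edema by stereomicroscopy.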
The nature of experiment [17]: CCTE_Padilla_ZF_Score.Spine: CCTE's 144 Hour Post-fertilization zebrafish Assay Score for Spine Malformation, Padilla Lab (AID 2284407). The procedure, abridged: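 Wild-type zebrafish embryos, one per well in Hanks' solution, dosed at 6–8 hpf in sealed plates at 26C, 14:10 h light:dark; rinsed at 5 dpf. Two blinded assessors scored spinal defects by stereomicroscopy at 6 dpf; fitted versus DMSO.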

Experiment [18] in a line: CCTE_Padilla_ZF_Score.Swim_bladder: CCTE's 144 Hour Post-fertilization zebrafish Assay Score for Swim Bladder Malformation, Padilla Lab (AID 2284408). The procedure, abridged:
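Wild-type zebrafish embryos, one per well in 10% Hanks', dosed at 6–8 hpf, sealed, reared at 26C and rinsed at 5 dpf. Blinded assessors scored uninflated swim bladder by stereomicroscopy at 6 dpf, relative to DMSO.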

Inconclusive results are not listed. Active and inactive are the calls of the source. How the source made its calls, unless noted: active means hit-call score of the fitted dose curve at least 0.9, where 1 is the maximum; inactive means score below 0.9.

For the molecule `CN(C)c1ccc(C(=N)c2ccc(N(C)C)cc2)cc1`, the outcome in experiment [1] and in [2] was inactive. Also, in experiment [3], the AC50 was 22.6 µM (active).
For the molecule `CC(C)(C)c1ccc(-c2ccc(C(C)(C)C)cc2)cc1`, the molecule was classed as inactive in experiment [4].
As for `O=C(C=Cc1ccccc1)OCc1ccccc1`, the AC50 in [5] was 25.7 µM (active).
The same measure, in the same setting: for `CCOC(=O)Cc1cccc2ccccc12` the value was 13.4 µM (active).
With `CC1=NN(c2cc(S(=O)(=O)O)ccc2Cl)C(=O)C1N=Nc1ccccc1` (stereo not drawn), the molecule was classed as inactive in experiment [1], in [2] and in experiment [5]. In addition, the AC50 in experiment [3] is 10 µM (active).
`CC1(C)S[C@@H]2[C@H](NC(=O)COc3ccccc3)C(=O)N2[C@H]1C(=O)O`: the molecule was classed as inactive in experiment [6], in experiment [7], in experiment [8], in experiment [9], in experiment [10] and in experiment [11]. The call in experiment [12] and in [13] was inactive.
Take `O=C(O)CCCC[C@@H]1SC[C@@H]2NC(=O)N[C@@H]21`: the result in experiment [14] was inactive.
`CCCCCCCC/C=C\CCCCCCCC(=O)O`: the AC50 in experiment [4] was 41 µM (active); in experiment [5] it was 8.56 µM (active). In addition, the molecule was called inactive in experiment [1], in experiment [2] and in experiment [3].
Take `CCCc1ccc(OC)cc1`: the outcome in [1], in experiment [2] and in experiment [3] was inactive.
Take `FC(F)=C(F)OC(F)(F)C(F)(F)C(F)(F)F`: the outcome in experiment [15], in experiment [16], in experiment [17] and in experiment [18] was inactive.
For `CC(C)(C)c1ccc(OC(=O)c2ccccc2O)cc1`, in experiment [5], the AC50 is 1.69 µM (active).
As for `Cc1ccc(C(C)c2ccc(C)c(C)c2)cc1C`, the call in experiment [1] and in experiment [2] was inactive. Besides, the AC50 in experiment [3] was 50 µM (active); in [5], 1.8 µM (active).
Regarding `C1CN(SSN2CCOCC2)CCO1`, the outcome in [1], in experiment [2] and in experiment [3] was inactive.
As to `CC=CC(F)(F)C(F)(F)C(F)(F)F`, the result in experiment [15], in experiment [16], in [17] and in experiment [18] was inactive.

One may read the AC50 as the midpoint of the concentration-response curve, whichever way the signal moves.

The values above are taken from PubChem BioAssay (EPA / NIEHS).
